Measurements from PubChem BioAssay (Tox21).
Inconclusive results are not listed. Where a call stands in place of a potency, no number is given. Active and inactive are the calls of the source. Unless noted, calls follow the shape of the dose curve; as a rule, active = well fitted curve in the direction sought with a large enough effect in the repeat runs; inconclusive = weak or mixed curves; inactive = no such curve, though single readings can be large; an effect the other way counts as inactive or inconclusive.

Legend:
[1] = qHTS assay for small molecule agonists of the p53 signaling pathway (AID 651631; calls by dose curve; also: nearly all actives have a fitted effect of over 15% in size)
Method in brief: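 Read-out is beta-lactamase FRET fluorescence measured 2 h after substrate addition at room temperature, in HCT-116 cells with a p53 response element-driven reporter exposed to compounds for 16 h at 37 °C.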

[2] = qHTS assay for small molecules that induce genotoxicity in human embryonic kidney cells expressing luciferase-tagged ATAD5 (AID 651632); also: nearly all actives have a fitted effect of over 15% in size
Method in brief: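 Luminescent reporter readout, HEK293T ATAD5-luc line: 16 hr drug exposure (37C, 5% CO2) followed by Amplite, 30 min RT.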

[3] = qHTS assay for small molecule agonists of the p53 signaling pathway - cell viability (AID 651633; calls by dose curve;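 also: p53RE-bla HCT reporter cells with a stable beta-lactamase p53 reporter; series mostly up to about 83 µM; nearly all actives have a fitted effect of over 30% in size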)
Method in brief: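 p53RE-bla cells, seeded at 4,000 per well and rested 5 h at 37 C/5% CO2, received compounds in DMSO for 16 h at 37 C. CellTiter-Glo was then added, and luminescence was read after 30 min at room temperature to gauge cytotoxicity.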

[4] = qHTS assay for small molecules that induce genotoxicity in human embryonic kidney cells expressing luciferase-tagged ATAD5 - cell viability (AID 651634; calls by dose curve; also: nearly all actives have a fitted effect of over 25% in size)
Method in brief: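 Viability read: CellTiter-Fluor fluorescence, 30 min at 37C. Cells: HEK293T, luciferase-tagged ATAD5. Exposure: 15.5 hr, 37C, 5% CO2, compound or DMSO vehicle.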

[5] = qHTS assay for small molecule disruptors of the mitochondrial membrane potential - cell viability (AID 720634; calls by dose curve;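 also: human HepG2 liver cancer cells; series mostly up to about 83 µM; nearly all actives have a fitted effect of over 20% in size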)
Method in brief: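 HepG2, 1 hr compound, 37 C. ATP luminescence via CellTiter-Glo, 30 min RT, same well as m-MPI.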

[6] = qHTS assay for small molecule disruptors of the mitochondrial membrane potential (AID 720635)
Method in brief: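 HepG2 cells (2,000/well) attached overnight at 37C, then took compound for 1 hr at 37C, 5% CO2. Mito-MPS dye was added for 30 min; fluorescence was read at 490/535 nm (monomers) and 540/590 nm (aggregates).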

[7] = qHTS assay to test for compound auto fluorescence at 590 nm (red) in HepG2 cells (AID 720674)
Method in brief: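 Compound auto-fluorescence is scored relative to Rose Bengal sodium, measured at 540/590 nm in live HepG2 cultures after 1 hr compound contact (37 C, 5% CO2).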

[8] = qHTS assay to test for compound auto fluorescence at 535 nm (green) in HepG2 cells (AID 720675)
[9] = qHTS assay to test for compound auto fluorescence at 460 nm (blue) in HEK293 cells (AID 720678)
Method in brief: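 After cell attachment (4-5 hr, 37C), compounds were pinned onto HEK293 monolayers in 10% dialyzed FBS medium. The blue channel (405/460 nm) was read following overnight culture. Equivalency was calculated against triamterene.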

[10] = qHTS assay to test for compound auto fluorescence at 590 nm (red) in HEK293 cells (AID 720679)
Method in brief: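 Plates of HEK293 cells (10% dialyzed FBS) are treated with 23 nL compound or DMSO vehicle after a 4-5 hr attachment period, incubated overnight at 37C, and read for red fluorescence at 540/590nm.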

[11] = qHTS assay to test for compound auto fluorescence at 535 nm (green) in HEK293 cells (AID 720680)
[12] = qHTS assay to test for compound auto fluorescence at 590 nm (red) in HEK293 cell free culture (AID 720683)
Method in brief: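 Tox21 10K library compounds were pinned into cell-free DMEM with 10% FBS and fluorescence was read at excitation 540 nm. Activity is expressed as Rose Bengal sodium equivalency.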

[13] = qHTS assay to test for compound auto fluorescence at 590 nm (red) in HepG2 cell free culture (AID 720684)
Method in brief: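 Red fluorescence (540 nm excitation, 590 nm emission) was measured after compound transfer into cell-free MEM supplemented with 10% FBS. Values are equivalencies against Rose Bengal sodium.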

[14] = qHTS assay to test for compound auto fluorescence at 460 nm (blue) in HepG2 cell free culture (AID 720685)
Method in brief: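 Compound (23 nL) or DMSO pinned into cell-free MEM with 10% FBS; blue fluorescence read at 405/460 nm excitation/emission, expressed as auto-fluorescence equivalency to triamterene.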

[15] = qHTS assay to test for compound auto fluorescence at 535 nm (green) in HepG2 cell free culture (AID 720686)
[16] = qHTS assay to test for compound auto fluorescence at 460 nm (blue) in HepG2 cells (AID 720687)
Method in brief: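 Cells (2,000/well in MEM with 10% FBS) attached overnight at 37 C, then were exposed to compound or DMSO for 1 hr at 37 C, 5% CO2. Fluorescence read at Ex/Em 405/460 nm, expressed as triamterene-equivalent signal.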

[17] = target: Glucocorticoid receptor (Homo sapiens) (UniProt P04150); assay: qHTS assay to identify small molecule agonists of the glucocorticoid receptor (GR) signaling pathway (AID 720691; active = well fitted activation curve with a large enough effect in the signal ratio in the repeat runs, not every such curve was filed as active; the % refers to the signal ratio)
Method in brief: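 qHTS in GR-bla HeLa cells: 4 h settling at 37 C/5% CO2, 18 h compound incubation at 37 C, 2 h LiveBLAzer B/G FRET substrate at room temperature, fluorescence intensity measured.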

[18] = target: Glucocorticoid receptor (Homo sapiens) (UniProt P04150); assay: qHTS assay to identify small molecule antagonists of the glucocorticoid receptor (GR) signaling pathway (AID 720692; active = well fitted inhibition curve with a large enough effect in the signal ratio in the repeat runs, not every such curve was filed as active; the % refers to the signal ratio)
Method in brief: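 Inhibition of glucocorticoid signalling is measured in HeLa cells with a GRE-controlled beta-lactamase reporter; cells are co-treated with compound and 5 nM dexamethasone (final) for 18 h before FRET substrate readout.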

[19] = qHTS assay to identify small molecule antagonists of the glucocorticoid receptor (GR) signaling pathway - cell viability counter screen (AID 720693); also: nearly all actives have a fitted effect of over 55% in size
[20] = qHTS assay for identifying genotoxic compounds that show differential cytotoxicity against isogenic chicken DT40 cell lines with known DNA damage response pathways - wild type cell line (AID 743012); also: potency is read from the fitted curve at half-maximal effect; nearly all actives have a fitted effect of over 60% in size
Method in brief: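 First, wild type DT40 cells were plated at 300 per well and equilibrated about 0.5 h at 37 C/5% CO2. Next, compounds in DMSO were added and exposure lasted 40 h. Finally, CellTiter-Glo was added for 30 min at room temperature and luminescence recorded.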

[21] = qHTS assay for identifying genotoxic compounds that show differential cytotoxicity against isogenic chicken DT40 cell lines with known DNA damage response pathways - Rev3 mutant cell line (AID 743014); also: potency is read from the fitted curve at half-maximal effect; nearly all actives have a fitted effect of over 55% in size
[22] = qHTS assay for identifying genotoxic compounds that show differential cytotoxicity against isogenic chicken DT40 cell lines with known DNA damage response pathways - Rad54/Ku70 mutant cell line (AID 743015); also: potency is read from the fitted curve at half-maximal effect; nearly all actives have a fitted effect of over 60% in size
[23] = qHTS assay to identify small molecule antagonists of the androgen receptor (AR) signaling pathway - cell viability counter screen (AID 743033; also: nearly all actives have a fitted effect of over 45% in size)
[24] = qHTS assay to identify small molecule antagonists of the thyroid receptor (TR) signaling pathway - cell viability counter screen (AID 743064); also: nearly all actives have a fitted effect of over 50% in size
Method in brief: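 Fluorescence from CellTiter-Fluor, added after 23.5 h exposure at 37 °C, reported viability of GH3.TRE-Luc cells co-treated with compound and 1 nM T3. Measured in the same wells as the luciferase TR readout.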

[25] = test system: thyroid hormone receptor (rat, GH3 cells); assay: qHTS assay to identify small molecule agonists of the thyroid receptor (TR) signaling pathway (AID 743066; calls by dose curve)
[26] = target: Estrogen receptor (Homo sapiens) (UniProt P03372); assay: qHTS assay to identify small molecule antagonists of the estrogen receptor alpha (ER-alpha) signaling pathway (AID 743069; active = well fitted curve in the direction sought with a large enough effect in the signal ratio in the repeat runs, not every such curve was filed as active; the % refers to the signal ratio)
Method in brief: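 HEK293 cells stably carrying an ER-alpha-UAS-bla beta-lactamase reporter were pre-cultured overnight in 2% charcoal-stripped FBS medium. Test compounds in DMSO were added together with 17beta-estradiol for 18 hr at 37C. Read-out was fluorescence after 2 hr with LiveBLAzer B/G FRET substrate at room temperature.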

[27] = qHTS assay to identify small molecule antagonists of the estrogen receptor alpha (ER-alpha) signaling pathway - cell viability counter screen (AID 743074; calls by dose curve; also: nearly all actives have a fitted effect of over 45% in size)
[28] = target: Estrogen receptor (Homo sapiens) (UniProt P03372); assay: qHTS assay to identify small molecule agonists of the estrogen receptor alpha (ER-alpha) signaling pathway (AID 743075; calls by dose curve)
[29] = target: Estrogen receptor (Homo sapiens) (UniProt P03372); assay: qHTS assay to identify small molecule agonists of the estrogen receptor alpha (ER-alpha) signaling pathway using the BG1 cell line (AID 743079); also: nearly all actives have a fitted effect of over 20% in size
[30] = qHTS assay to identify small molecule antagonists of the estrogen receptor alpha (ER-alpha) signaling pathway using the BG1 cell line (AID 743080; calls by dose curve;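 also: BG1 cells stimulated with 17beta-estradiol alongside compound; series mostly up to about 70 µM; nearly all actives have a fitted effect of over 25% in size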)
Method in brief: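 Seeding, 24 h rest, compound transfer from DMSO, 17beta-estradiol addition, 21.5 h incubation, CellTiter-Fluor (30 min, 37 C), then ONE-Glo (30 min, room temperature): this sequence was run on BG1-Luc-4E2 reporter cells.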

Aromatase (Homo sapiens) = Aromatase (Homo sapiens) (UniProt P11511); assay: qHTS assay to identify aromatase inhibitors (AID 743083); also: series mostly up to about 70 µM; nearly all actives have a fitted effect of over 55% in size
[31] = qHTS assay to identify aromatase inhibitors - cell viability counter screen (AID 743084);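 also: cells stimulated with testosterone during compound exposure; nearly all actives have a fitted effect of over 55% in size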
[32] = target: Aryl hydrocarbon receptor (Homo sapiens) (UniProt P35869); assay: qHTS assay to identify small molecule that activate the aryl hydrocarbon receptor (AhR) signaling pathway (AID 743085);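 also: HG2L7.5c1 human HepG2 liver cells with stably integrated DRE-driven firefly reporter; series mostly up to about 70 µM; nearly all actives have a fitted effect of over 15% in size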
Method in brief: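 Cell line HG2L7.5c1 (human hepatoma, 20× DRE-luc). Plated, 5 h 37C, compound/DMSO added, 24 h 37C. CellTiter-Fluor 30 min 37C → fluorescence; then ONE-Glo 30 min RT → luminescence.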

[33] = target: Peroxisome proliferator-activated receptor gamma (Homo sapiens) (UniProt P37231); assay: qHTS assay to identify small molecule agonists of the peroxisome proliferator-activated receptor gamma (PPARg) signaling pathway (AID 743094; active = well fitted activation curve with a large enough effect in the signal ratio in the repeat runs, not every such curve was filed as active; the % refers to the signal ratio)
Method in brief: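 Compounds dissolved in DMSO were added to PPARg UAS-bla HEK293H cells for 17 h at 37C, and reporter expression was quantified by fluorescence intensity after 1 h with LiveBLAzer B/G FRET substrate.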

Estrogen receptor (Homo sapiens), sequence (P03372 whole entry, looked up): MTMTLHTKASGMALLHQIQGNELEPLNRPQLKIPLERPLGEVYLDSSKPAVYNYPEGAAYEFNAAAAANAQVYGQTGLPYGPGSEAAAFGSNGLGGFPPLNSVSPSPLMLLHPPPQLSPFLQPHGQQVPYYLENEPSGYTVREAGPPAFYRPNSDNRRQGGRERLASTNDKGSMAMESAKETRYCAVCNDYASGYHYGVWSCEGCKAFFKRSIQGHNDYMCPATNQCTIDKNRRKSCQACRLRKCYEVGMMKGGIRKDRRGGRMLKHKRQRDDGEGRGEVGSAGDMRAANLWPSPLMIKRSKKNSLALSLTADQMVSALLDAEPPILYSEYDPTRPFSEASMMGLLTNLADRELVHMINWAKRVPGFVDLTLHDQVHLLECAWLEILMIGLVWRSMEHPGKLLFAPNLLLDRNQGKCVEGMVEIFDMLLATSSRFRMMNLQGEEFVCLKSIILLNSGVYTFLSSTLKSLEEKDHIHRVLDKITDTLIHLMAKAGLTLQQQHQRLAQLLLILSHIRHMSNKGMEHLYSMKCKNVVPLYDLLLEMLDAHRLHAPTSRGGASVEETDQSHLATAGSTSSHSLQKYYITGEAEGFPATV
Glucocorticoid receptor (Homo sapiens), sequence (P04150 whole entry, looked up): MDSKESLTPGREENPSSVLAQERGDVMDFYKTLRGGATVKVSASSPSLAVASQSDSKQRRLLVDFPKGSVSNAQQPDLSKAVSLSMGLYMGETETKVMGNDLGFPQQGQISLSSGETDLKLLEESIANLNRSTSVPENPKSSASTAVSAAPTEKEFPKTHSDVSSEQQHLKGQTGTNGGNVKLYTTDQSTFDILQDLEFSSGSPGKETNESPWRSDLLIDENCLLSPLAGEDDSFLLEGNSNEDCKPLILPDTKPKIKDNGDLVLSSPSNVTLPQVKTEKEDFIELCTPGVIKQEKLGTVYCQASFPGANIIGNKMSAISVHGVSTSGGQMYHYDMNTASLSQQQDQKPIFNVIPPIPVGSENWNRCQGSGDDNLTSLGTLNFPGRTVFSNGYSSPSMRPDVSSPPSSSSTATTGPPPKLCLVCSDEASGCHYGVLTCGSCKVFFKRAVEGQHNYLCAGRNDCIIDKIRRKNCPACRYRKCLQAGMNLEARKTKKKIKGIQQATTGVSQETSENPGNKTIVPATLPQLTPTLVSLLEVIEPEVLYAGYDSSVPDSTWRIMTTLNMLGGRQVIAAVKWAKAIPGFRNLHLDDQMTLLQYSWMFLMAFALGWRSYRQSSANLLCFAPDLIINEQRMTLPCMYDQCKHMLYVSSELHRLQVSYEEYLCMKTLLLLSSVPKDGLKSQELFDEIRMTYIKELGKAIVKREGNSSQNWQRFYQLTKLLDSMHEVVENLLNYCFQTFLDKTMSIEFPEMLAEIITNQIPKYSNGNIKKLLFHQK
Aromatase (Homo sapiens), sequence (P11511 whole entry, looked up): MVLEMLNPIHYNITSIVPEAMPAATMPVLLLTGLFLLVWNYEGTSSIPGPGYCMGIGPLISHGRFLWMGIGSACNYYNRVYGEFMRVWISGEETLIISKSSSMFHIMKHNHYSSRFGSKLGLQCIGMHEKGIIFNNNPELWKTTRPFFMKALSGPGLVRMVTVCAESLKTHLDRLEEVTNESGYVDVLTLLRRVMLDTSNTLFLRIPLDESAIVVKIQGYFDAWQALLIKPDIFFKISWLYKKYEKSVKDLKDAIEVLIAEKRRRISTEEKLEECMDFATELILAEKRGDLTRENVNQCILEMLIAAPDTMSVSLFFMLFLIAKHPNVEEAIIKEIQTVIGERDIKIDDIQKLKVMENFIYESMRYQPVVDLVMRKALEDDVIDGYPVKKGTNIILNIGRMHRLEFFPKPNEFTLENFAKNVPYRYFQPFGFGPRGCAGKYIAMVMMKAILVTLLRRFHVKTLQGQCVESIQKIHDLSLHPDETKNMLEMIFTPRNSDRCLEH
Aryl hydrocarbon receptor (Homo sapiens), sequence (P35869 whole entry, looked up): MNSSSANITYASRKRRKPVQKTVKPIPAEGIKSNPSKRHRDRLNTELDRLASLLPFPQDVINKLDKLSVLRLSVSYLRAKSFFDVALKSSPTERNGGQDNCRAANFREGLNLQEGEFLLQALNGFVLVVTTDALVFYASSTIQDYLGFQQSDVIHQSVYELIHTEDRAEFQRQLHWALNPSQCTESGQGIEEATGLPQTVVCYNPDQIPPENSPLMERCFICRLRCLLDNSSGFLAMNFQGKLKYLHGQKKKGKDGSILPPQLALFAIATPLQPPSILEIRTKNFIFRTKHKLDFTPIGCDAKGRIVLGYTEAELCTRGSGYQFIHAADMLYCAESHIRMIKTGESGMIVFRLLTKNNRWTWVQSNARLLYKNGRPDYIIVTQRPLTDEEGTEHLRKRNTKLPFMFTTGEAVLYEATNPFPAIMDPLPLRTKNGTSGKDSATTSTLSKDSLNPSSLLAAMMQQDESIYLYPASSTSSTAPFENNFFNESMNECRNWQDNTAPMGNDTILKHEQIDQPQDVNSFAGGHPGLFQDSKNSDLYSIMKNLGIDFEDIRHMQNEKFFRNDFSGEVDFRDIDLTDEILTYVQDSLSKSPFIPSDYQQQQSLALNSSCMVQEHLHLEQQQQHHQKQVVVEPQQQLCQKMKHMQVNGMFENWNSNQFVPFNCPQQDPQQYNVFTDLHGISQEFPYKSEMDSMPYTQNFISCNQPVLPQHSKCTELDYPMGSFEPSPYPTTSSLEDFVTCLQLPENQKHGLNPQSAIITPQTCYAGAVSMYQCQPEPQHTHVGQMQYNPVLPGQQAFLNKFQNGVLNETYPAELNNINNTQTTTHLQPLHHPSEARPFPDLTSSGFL
Peroxisome proliferator-activated receptor gamma (Homo sapiens), sequence (P37231 whole entry, looked up): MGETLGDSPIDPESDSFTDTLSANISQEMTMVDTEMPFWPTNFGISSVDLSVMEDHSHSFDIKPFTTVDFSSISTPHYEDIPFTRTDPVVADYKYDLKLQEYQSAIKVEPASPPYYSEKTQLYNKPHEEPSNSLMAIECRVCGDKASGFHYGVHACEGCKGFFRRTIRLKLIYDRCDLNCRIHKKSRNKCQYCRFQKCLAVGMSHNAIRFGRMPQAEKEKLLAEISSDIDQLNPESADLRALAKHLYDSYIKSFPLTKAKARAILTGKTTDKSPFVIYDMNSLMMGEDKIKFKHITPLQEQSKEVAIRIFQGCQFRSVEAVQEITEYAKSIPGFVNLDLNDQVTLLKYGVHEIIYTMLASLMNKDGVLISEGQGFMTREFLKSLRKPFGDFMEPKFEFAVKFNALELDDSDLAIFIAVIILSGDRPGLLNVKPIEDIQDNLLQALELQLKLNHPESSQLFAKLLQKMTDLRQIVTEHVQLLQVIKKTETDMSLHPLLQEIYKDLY

For CCC(=O)O[C@H]1[C@@H](N2CCCCC2)C[C@H]2[C@@H]3CC[C@H]4C[C@H](OC(C)=O)[C@@H](N5CCCCC5)C[C@]4(C)[C@H]3CC[C@@]21C, which Potency [1] is on record?
The Potency was “inactive”.

What about the outcome [2] of the same molecule?
The outcome was “inactive”.

And the Potency [3]?
The Potency was “inactive”.

What about the Potency [4] of the same molecule?
Its Potency is “inactive”.

And the outcome [5]?
Its outcome is “inactive”.

And the Potency [6]?
The Potency was “inactive”.

What about the outcome [7] of the same molecule?
Its outcome is “inactive”.

And the outcome [8]?
Its outcome is “inactive”.

And the outcome [9]?
The outcome was “inactive”.

What about the outcome [10] of the same molecule?
The outcome was “inactive”.

And the outcome [11]?
Its outcome is “inactive”.

What about the outcome [12] of the same molecule?
The outcome was “inactive”.

What about the outcome [13] of the same molecule?
The outcome was “inactive”.

What about the outcome [14] of the same molecule?
The outcome was “inactive”.

And the outcome [15]?
The outcome was “inactive”.

What about the outcome [16] of the same molecule?
Its outcome is “inactive”.

And the outcome [17]?
Its outcome is “inactive”.

And the Potency [18]?
The Potency was “inactive”.

What about the Potency [19] of the same molecule?
The Potency was “inactive”.

What about the Potency [20] of the same molecule?
Its Potency is 2.37 µM (active).

What about the Potency [21] of the same molecule?
The Potency was 3.35 µM (active).

What about the Potency [22] of the same molecule?
Its Potency is 3.76 µM (active).

And the Potency [23]?
The Potency was “inactive”.

And the Potency [24]?
Its Potency is “inactive”.

What about the outcome [25] of the same molecule?
The outcome was “inactive”.

And the outcome [26]?
The outcome was “inactive”.

And the Potency [27]?
The Potency was “inactive”.

What about the Potency [28] of the same molecule?
The Potency was “inactive”.

And the Potency [29]?
The Potency was “inactive”.

What about the outcome [30] of the same molecule?
The outcome was “inactive”.

And the Potency (Aromatase (Homo sapiens))?
The Potency was “inactive”.

And the outcome [31]?
Its outcome is “inactive”.

What about the outcome [32] of the same molecule?
The outcome was “inactive”.

And the outcome [33]?
The outcome was “inactive”.
